Assay outcomes: PubChem, National Center for Advancing Translational Sciences (NCATS)
HP1b chromo inh: HP1-beta chromodomain-methylated histone interaction inhibition; AlphaScreen HP1-beta / biotin-H3K9me3 peptide binding; Potency, µM (titrated, usually from 114 µM), inactives show at the top dose activity change, negative = inhibition, usual class: inhibitors; actives 0.56% (n = 390,000); AID 540317; note: potency is the fitted concentration of half-maximal effect; nearly all actives have a fitted effect of over 70% in size
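HP1-beta protein (50 nM final) preincubated 30 min at room temperature with biotinylated H3(1-18)K9me3 peptide (50 nM) in PBS pH 7.4, 0.01% Tween-20, then compound added for 30 min. AlphaScreen streptavidin donor/nickel chelate acceptor beads (10 ug/mL final), 30 min dark, luminescence read.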
BAZ2B block: blocks human BAZ2B; AlphaScreen BAZ2B-H3K14Ac peptide displacement; Q9UIF8; Potency, µM (titrated, usually from 114 µM), without a hit: at the highest dose activity change, negative = inhibition, actives largely listed as inhibitors; AID 504333; actives 4.4% (n = 360,000); note: potency is the fitted concentration of half-maximal effect; % is set by controls: 0 for no effect and ±100 for the full control effect; nearly all actives have a fitted effect of over 60% in size
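BAZ2B (50 nM) with biotin-H3(5-23)K14Ac peptide (50 nM) in PBS pH 7.4, 0.01% Tween-20, preformed 30 min, then compound 30 min at room temperature; top concentration 110uM. AlphaScreen streptavidin donor/nickel chelate acceptor beads (10 ug/mL final), 20 min dark, signal read.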
G9a inh: blocks human histone lysine methyltransferase G9a; Q96KQ7; G9a H3K9 monomethylation, AlphaScreen, 2 h; Potency, µM (top dose mostly 102 µM), without a hit: at the top dose activity, negative = inhibition, hits mostly inhibitors; actives 8.8% (n = 350,000); note: potency is the fitted concentration of half-maximal effect; % is set by controls: 0 for no effect and ±100 for the full control effect; nearly all actives have a fitted effect of over 75% in size
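Compounds were preincubated with 20 nM G9a for 15 min, after which biotinylated H3K9 peptide (500 nM) and SAM (20 uM) started a 2 h room-temperature reaction. Monomethylated product was quantified by antibody-based AlphaScreen chemiluminescence.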
PI5P4K alpha inh: PI5P4K alpha (human) kinase inhibition; P48426; PI5P4Kalpha enzyme, ADP-Glo luminescence, 60 min; hits give low values; max response, %; actives 1.2% (n = 330,000); active = max response of -50% or lower; inconclusive = between -30% and -50%; inactive = -30% or higher; note: value at the top dose of about 77 µM; % is set by controls: 0 for no effect and ±100 for the full control effect
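Single end-point luminescence (ADP-Glo) quantified ADP from PI5P4Kalpha turnover; ATP 5 microM final, 1 h at RT, 0.1% CHAPS and 0.28 mM EGTA in HEPES pH 7.4.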
JMJD2A Tudor: JMJD2A Tudor domain (human) inhibition | actives 4.4% (n = 390,000) | AlphaScreen JMJD2A-Tudor / H3K4me3 peptide binding | O75164 | Potency, µM (series often up to 114 µM), for the others: top-dose activity change, negative = inhibition, most hits filed as inhibitors; note: potency is the fitted concentration of half-maximal effect; % is set by controls: 0 for no effect and ±100 for the full control effect; nearly all actives have a fitted effect of over 50% in size
PLK1 PBD inh: inhibitors of human PLK1 polo-box domain binding; P53350; Plk1 PBD binding of FITC phosphopeptide, fluorescence polarization; Potency, µM, inactives show max response, negative = inhibition, most hits filed as inhibitors; actives 2.8% (n = 360,000); note: potency is the fitted concentration of half-maximal effect; series mostly up to about 57 µM; % is set by controls: 0 for no effect and ±100 for the full control effect; nearly all actives have a fitted effect of over 65% in size
* hit, by the source's call; u = inconclusive; x = no result given; [ ] = remark or other dose. Sampled rows, rich in hits. Any-hit rate of the full collection: about 12%. Unless noted, calls come from the whole dose curve; as a rule, active = well fitted curve in the direction sought with a large enough effect; inconclusive = small, poorly fitted or top-dose-only effect, or another doubt; inactive = no such curve, though single readings can be large; an effect the other way counts as inactive or inconclusive.

SMILES	HP1b chromo inh	BAZ2B block	G9a inh	PI5P4K alpha inh	JMJD2A Tudor	PLK1 PBD inh
S=c1[nH]nc(Cc2ccc(Br)cc2)n1/N=C/c1ccc(Cl)cc1	u	-35%	u	-5	79µM*	3.4µM*
Cc1nc2ccc(NC(=O)c3ccccc3)cc2s1	6%	-17%	x	2	-24%	21µM*
COc1cccc(CNc2ccc(F)c([N+](=O)[O-])c2)c1O	-17%	-35%	50µM*	2	u	-4%
CCCCCc1c(C)nc(Nc2ccccc2)[nH]c1=O	29%	15%	-10%[59 µM]	0	-5%	-3%
COc1ccc(C2/C=C\CN(CC3CCCCC3)C(Cc3ccccc3)C(=O)N2Cc2ccc(F)cc2)cc1 (stereo not drawn)	38%	x	x	x	-15%	x
CC(=O)c1cc2c(cc1NC(=O)CCn1cnnn1)OCO2	42%	4%	40µM*	-2	-1%	-9%
CCC(=O)Nc1c2c(nn1-c1ccccc1)CSC2	40%	-12%[57.1 µM]	8%	1	-1%	-6%
Cc1ccc(-c2noc(CNC(=O)c3ccccc3)n2)cc1	6%	0%	1%[59 µM]	x	-14%	x
O=C(COC(=O)CC1CC2CCC1C2)Nc1ccccc1[N+](=O)[O-] (stereo not drawn)	u	x	x	7	50µM*	6%
CCOc1cc(C(=O)NCc2nc(-c3cccc(C)c3)no2)cc(OCC)c1OCC	3%	-2%	-4%[59 µM]	x	-16%	x
COC(=O)C1=C(C)N(c2ccc(OC)c(OC)c2)C(=O)C1	50%	-2%	71µM*	x	-17%	-15%
CC(CN1CCN(C/C=C/c2ccccc2)CC1)c1ccccc1 (stereo not drawn)	-9%	u	-3%[0.501 µM]	-1	13µM*	5%
O=C1c2ccccc2C(=O)N1c1cccc2ccncc12	x	x	x	x	-22%	x
Cc1ccc(COc2cccc(/C=N/NC(=O)c3nnn(-c4nonc4N)c3C)c2)cc1	22%	2%	x	1	-10%	-14%
NC(=O)c1cc[n+](Cc2ccccc2Cl)cc1	28%	2%	9%[0.501 µM]	3	-19%	-7%
Brc1cc2c(cc1/C=N/Nc1nc(N3CCCC3)nc(N3CCOCC3)n1)OCO2	7%	-9%	16µM*	0	-27%	0%
CC1(C)CC(N2CCCC2)=CC(=[N+]2CCCCCC2)C1	4%	u	u	-11	u	30µM*
CCCN1CNc2c(c(=O)[nH]c(=S)n2CCc2cccc(C)c2C)C1	31%	x	x	x	-7%	x
CC(=O)OCC(=O)c1ccc2ccn(C(C)=O)c2c1	35%	-2%	9%[59 µM]	x	1%	2%
COc1cc(NC(=O)COc2ccc(-n3cnnn3)cc2)cc(OC)c1OC	6%	x	x	-8	-12%	-8%
Cc1ccc(-n2c(=S)[nH]c3c(oc4ccccc43)c2=O)cc1	29%	-6%	u	1	-9%	-14%
COc1ccc(CNC(=O)CN2CCC(NC(=O)c3ccc(OC)cc3)CC2)cc1	21%	1%	23%	2	9%	8%
CCN(CC)c1ccc(-n2c(C)cc(C=O)c2C)cc1	u	u	45µM*	-4	-7%[11.4 µM]	-18%
NC(=O)c1cc[n+](CC(=O)c2ccc(NC(=O)c3ccccc3)cc2)cc1	19%	-15%	-2%	-17	u	24µM*
CCOc1ccc(Nc2nc(Cc3nnc(SCC(=O)NCC4CCCO4)n3C)cs2)cc1 (stereo not drawn)	-8%	u	-22%[59 µM]	-3	u	u
SMILES	HP1b chromo inh	BAZ2B block	G9a inh	PI5P4K alpha inh	JMJD2A Tudor	PLK1 PBD inh
O=C(CSc1nc2ccccc2s1)Nc1ccc2c(c1)OCO2	30%	-9%	0%[59 µM]	2	-18%	-18%
COc1cc(CCN(C(C)=O)C2C(=O)Nc3ccccc3N=C2c2ccc3c(c2)OCO3)cc(OC)c1 (stereo not drawn)	x	x	x	-1	x	-2%
O=c1sc(/C=N/Nc2ccccc2)c(Cl)n1Cc1ccccc1	12%	u	14µM*	-2	-22%	-6%
O=C(Nc1nc(-c2ccccc2)cs1)c1cccnc1	23%	-1%	6%[12.7 µM]	x	-27%	-10%
CCCC(=O)NC(=S)c1c(C)n(C)n(-c2ccccc2)c1=O	23%	-4%	45µM*	-8	-19%	-18%
CCc1noc(C)c1C(=O)OCC(=O)Nc1nc(-c2ccc(F)c(F)c2)cs1	9%	-2%	22%[12.7 µM]	0	-12%	-10%
N=c1n(CCN2CCCCC2)c2ccccc2n1CC(=O)c1ccc(Cl)c(Cl)c1	1%	32µM*	x	16	-28%	-10%
COc1cc(NS(=O)(=O)c2ccc(NC(=S)NC(=O)c3sc4cc(F)ccc4c3Cl)cc2)nc(OC)n1	u	-29%	u	u	u	27µM*
CCN(CC)C(=S)SC1=CCS(=O)(=O)C1	45%	x	20µM*	10	3%[11.4 µM]	-15%
O=[N+]([O-])c1ccc(-c2csc3[n+]2CCS3)cc1	17%	1%	35µM*	-19	-14%	-27%
c1ccc(N2CCN(CCCOc3ccc4c(c3)OCO4)CC2)cc1	x	x	20µM*	x	x	x
C=CCOc1ccccc1OC[C@H](O)CNC(C)C	x	x	20%[21.5 µM]	x	x	x
C=CCOn1c(=O)c(-c2cccs2)[n+]([O-])c2ccccc21	57%	-3%	11%	x	7%	0.84µM*
CC(C)(C)c1ccc(C(=O)NC(=S)NCc2cccnc2)cc1	-10%	30%	u	20	u	4%
Cc1ccccc1NC(=O)CC1SC(=O)N(c2ccccc2)C1=O (stereo not drawn)	-14%	u	u	2	-15%[11.4 µM]	11µM*
O=C1c2c([N+](=O)[O-])cc([N+](=O)[O-])cc2S(=O)N1Cc1ccccc1 (stereo not drawn)	u	45µM*	0.89µM*	-60*	89µM*	38µM*
